Hits are enriched below; roughly 1.7% of the tested compounds scored in any of these assays.
KCNH2 3.1 inh: qHTS for Inhibitors of KCHN2 3.1: Mutant qHTS; U2OS KCNH2 3.1, thallium flux FluxOr; stronger effect = lower value; activity change, % (tested at about 1.8 µM); 340,000 tested, 0.95% active;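 active = maximum activity change below -70%; inconclusive = maximum activity change from -70% to -50%; inactive = maximum activity change above -50%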;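 note: thallium influx rate constant from kinetic fluorescence after stimulation buffer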
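Normalized rate constant (relative to positive and negative DMSO controls) derived from a 2 min kinetic fluorescence read after stimulation; U2OS cells expressing the 3.1 isoform via virus at 1.77 x 10^8 /mL.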
Giardia kill: Small Molecules that selectively kill Giardia lamblia: qHTS; AID 540267, 2011; Giardia lamblia trophozoite viability; activity change, % at 7.66 µM, hits read low; 340,000 tested, 0.15% active; in the data active = activity change below about -80%; inconclusive = between about -30% and that limit;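 note: parasites exposed to compound for two days anaerobically before the ATP read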
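Viability, read as ATP luminescence: trophozoites at 100 cells/well, compound added, 48 hrs anaerobic at 37 deg C, then 15-30 min room-temperature development before reading.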
USP1-UAF1 inh: Inhibitors of USP1/UAF1: Primary Screen | 390,000 tested, 0.23% active | Potency, µM (titrated, usually from 57.1 µM), without a hit: top-dose activity change, negative = inhibition, actives largely listed as inhibitors | recombinant USP1/UAF1, Ub-Rhodamine cleavage fluorescence | Ubiquitin carboxyl-terminal hydrolase 1 (Homo sapiens), O94782 | AID 743255, 2014; active = well fitted inhibition curve with a large enough effect; inconclusive = small, poorly fitted or top-dose-only effect; inactive = no such curve, though single readings can be large or run the other way; note: potency is the fitted concentration of half-maximal effect; nearly all actives have a fitted effect of over 60% in size
Target sequence (O94782 whole entry, looked up): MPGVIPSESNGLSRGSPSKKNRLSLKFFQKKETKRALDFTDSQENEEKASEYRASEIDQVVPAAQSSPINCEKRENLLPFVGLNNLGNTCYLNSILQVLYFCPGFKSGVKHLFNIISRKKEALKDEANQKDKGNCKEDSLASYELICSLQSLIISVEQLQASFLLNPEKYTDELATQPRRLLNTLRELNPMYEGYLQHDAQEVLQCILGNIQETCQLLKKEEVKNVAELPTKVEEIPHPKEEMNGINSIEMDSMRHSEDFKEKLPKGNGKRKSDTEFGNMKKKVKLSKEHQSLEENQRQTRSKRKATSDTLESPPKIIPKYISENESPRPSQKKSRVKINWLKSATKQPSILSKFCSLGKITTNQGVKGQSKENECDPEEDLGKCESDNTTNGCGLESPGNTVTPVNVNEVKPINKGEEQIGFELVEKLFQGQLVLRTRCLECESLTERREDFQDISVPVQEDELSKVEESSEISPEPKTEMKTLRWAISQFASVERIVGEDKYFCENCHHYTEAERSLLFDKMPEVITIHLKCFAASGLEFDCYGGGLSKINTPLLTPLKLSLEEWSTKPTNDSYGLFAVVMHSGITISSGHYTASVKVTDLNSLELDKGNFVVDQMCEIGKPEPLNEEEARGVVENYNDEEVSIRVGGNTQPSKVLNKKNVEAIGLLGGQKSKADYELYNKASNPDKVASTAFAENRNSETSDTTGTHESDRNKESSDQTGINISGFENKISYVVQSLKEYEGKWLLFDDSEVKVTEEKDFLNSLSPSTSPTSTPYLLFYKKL
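Step one: compound is pinned into 1nM USP1/UAF1 in HEPES pH 7.8 buffer with TCEP. Step two: 15 min room-temperature incubation. Step three: Ub-Rho (150nM final) starts cleavage, tracked by fluorescence over six one-minute reads.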
KCNH2 WT inh: qHTS for Inhibitors of KCHN2 3.1: Wildtype qHTS. Voltage-gated inwardly rectifying potassium channel KCNH2 (Homo sapiens), Q12809. U2OS, BacMam KCNH2, thallium flux FluxOr; stronger effect = lower value. activity change, % at 1.84 µM. 340,000 tested, 0.37% active. AID 720551, 2013;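 active = maximum activity change below -70%; inconclusive = maximum activity change between -70% and -50%; inactive = maximum activity change above -50%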
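U2OS cells transduced with wild-type KCNH2 virus are loaded with FluxOr dye for 45 min, and thallium flux is measured in kinetic reads before and after stimulation buffer. Rate constants are normalized to DMSO controls.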
FBPA coupling cs: qHTS Assay for Inhibitors of Fructose-1,6-bisphosphate Aldolase from Giardia Lamblia: Coupling assay counterscreen | AID 2472, 2010 | coupling enzyme system counterscreen, AmpLite Red fluorescence | 290,000 tested, 0.67% active | activity change, negative = inhibition, % at 58.2 µM, hits read low; in the data active = activity change below about -30%
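Final compound at 57.5 uM, incubated 10 min at RT with coupling enzyme reagent (glyceraldehyde-3-phosphate), then 20 min with substrate and AmpLite Red detection. Fluorescence read at 525/598 nm; tests interference with the coupling assay, not aldolase inhibition.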
An asterisk follows results filed as active; ? = inconclusive; · = no result shown. % is set by controls: 0 for no effect and ±100 for the full control effect.

SMILES	KCNH2 3.1 inh	Giardia kill	USP1-UAF1 inh	KCNH2 WT inh	FBPA coupling cs
CC[C@]12CCCN3CCc4c(n(c5ccccc45)C(=O)C1)[C@@H]32	?	2.3	-21.5%	47.2	·
Cc1cccc(-c2nc(Cn3c(SCc4cccc(C(F)(F)F)c4)nc4ccncc43)c(C)o2)c1	·	·	-7.5%	·	·
N#Cc1cc(C(=O)c2cc(F)ccc2O)cn(-c2nccs2)c1=O	-6.8	8.8	25.1µM*	0.7	-1.6
O=C(O)CSc1cc(NS(=O)(=O)c2ccc(Cl)cc2)c2ccccc2c1O	20.2	-19.0	25.1µM*	0.6	-52.5*
CC(C)NC(=O)CC1Nc2c3ccccc3nc(=S)n2C1=O (configuration not stated)	9.1	22.2	2.9%	0.2	-35.1*
CSc1ccc(CN2CCC(CO)(CCOc3ccccc3)CC2)cc1	-100.2*	19.7	-14.9%	-109.8*	-2.4
CCC(=O)Nc1ccc(C(=O)CSc2nnc(-c3ccc(NS(=O)(=O)CC)cc3)o2)cc1OC	8.0	9.5	-14.0%	-91.9*	5.2
O=C1C=C(NCCc2cc(Br)c(O)c(Br)c2)C(=O)c2ncccc21	10.2	-7.8	3.55µM*	-32.9	·
O=C(COc1ccccc1F)Nc1ccc(Cl)c(-c2nc3ccccc3[nH]2)c1	·	·	1.3%	·	·
O=C(N/N=C/c1ccc([N+](=O)[O-])o1)c1ccc(O)cc1	-0.3	-25.9	-16.8%	-2.8	-7.4
O=C(CNC(=O)c1ccccc1)N/N=C/c1ccc([N+](=O)[O-])o1	-10.7	?	-26.5%	·	-0.1
CCc1ccc2[nH]c(=O)c(CN(Cc3cccnc3)Cc3nnnn3Cc3ccccc3)cc2c1	·	11.7	·	·	·
O=C(CSc1nc2ccccc2[nH]1)NCCc1ccc(Cl)cc1	-29.7	11.3	-17.5%	-120.6*	2.0
COc1ccccc1N1CCN(CCCC(=O)c2ccc(F)cc2)CC1	-70.4*	-19.4	14.1%	44.9	0.8
CCOC(=O)c1c(S(=O)(=O)N2CCC(C(=O)NCc3cccc(C)c3)CC2)c(C)n(C)c1C	·	·	-25.0%	·	·
O=C(Nc1ccc(N2CCOCC2)c(Cl)c1)c1cccnc1Cl	29.9	6.6	-20.1%	-0.9	-5.2
O=C1NC(=O)C2(N1)C(=O)c1cccc3cccc2c13 (configuration not stated)	0.1	·	35.5µM*	-5.8	·
CN(C(=S)Nc1ccccc1F)C1(c2ccccc2Cl)CCCCC1=O (configuration not stated)	-6.3	8.7	-20.3%	5.5	-0.3
C=CC[n+]1c(C)csc1Nc1ccc(C(=O)O)cc1	-79.3*	10.9	-19.8%	·	7.9
Oc1cc2c(cc1O)[C@@H]1c3ccc(O)c(O)c3OC[C@]1(O)C2	·	·	·	·	-14.5
COc1ccccc1-c1ccc2ncnc(NC3CC3)c2c1	·	·	·	·	-0.5
COc1ccc(CN(C)CC(=O)Nc2cc(OC)c([N+](=O)[O-])cc2C)c(OC)c1	-70.7*	-7.2	-8.2%	-1.4	-3.2
O=S(=O)(N=C1C=CC(=NS(=O)(=O)c2ccccc2)c2ccccc21)c1ccccc1	1.1	·	28.2µM*	-6.5	·
c1ccc(CNc2ncnc3nc(N4CCOCC4)[nH]c23)cc1	·	-1.9	·	·	·
COc1ccc(OC)c(-c2noc(N3CCN(c4cccc(C)c4C)CC3)n2)c1	·	·	-10.9%	·	·
SMILES	KCNH2 3.1 inh	Giardia kill	USP1-UAF1 inh	KCNH2 WT inh	FBPA coupling cs
O=[N+]([O-])c1ccc(/C=N\NS(=O)(=O)c2ccc(F)cc2)o1	-84.9*	?	-2.0%	11.5	-0.4
CN(C)c1ccc(N=Nc2ccccc2C(=O)OCC(=O)N2CCCCCC2)cc1	1.6	?	-19.6%	9.8	2.4
CC(C)Oc1ccc(S(=O)(=O)N2CCOCC2)cc1NC(=O)CCCSc1ccccc1	-72.2*	6.5	-13.0%	-0.6	·
O=C(N/N=C/c1ccc([N+](=O)[O-])o1)c1ccncc1	-4.8	5.0	-9.0%	-2.5	-3.0
O=C(O)C1=C(C2CCCCC2)C(=O)c2ccccc21	-0.9	2.5	-7.9%	-7.7	·
Cc1cc(NC(=O)CSc2nc3ccccc3c(=O)n2Cc2ccccc2)no1	-1.0	-1.4	0.8%	1.9	1.5
O=C(CSCc1ccc(Br)cc1)NCCc1ccccc1	-0.6	9.2	-21.0%	5.2	0.2
Nc1nc2c(ncn2[C@@H]2O[C@H](CO)[C@@H](O)[C@H]2O)c(=O)[nH]1	·	·	·	·	-0.4
CCN(CC(=O)NC(C)C)C(=O)C(CCSC)NC(=O)c1ccccc1OC (configuration not stated)	-9.6	-12.9	-7.4%	-5.0	2.6
COC(=O)c1ccc(C2c3c(-c4ccccc4O)n[nH]c3C(=O)N2Cc2cccnc2)cc1 (configuration not stated)	·	·	-23.0%	·	·
CCCC(=O)N1CCN(c2ccc(NC(=O)c3ccc([N+](=O)[O-])o3)cc2Cl)CC1	-33.5	-81.8*	-22.2%	5.2	-8.8
CC(C)(C)Nc1nc(Cl)nc(NC2CCCCC2)n1	3.3	-13.6	-8.3%	-5.7	-2.3
CC(C)C1=CC(=Nc2ccc(S(N)(=O)=O)cc2)C=C(C(C)C)C1=O	7.7	0.2	-7.4%	6.4	-43.1*
CCOC(=O)C1CCN(C(=O)c2ccc3c(=O)n4nc(Nc5ccccc5)sc4nc3c2)CC1	-79.5*	·	-19.3%	-2.8	·
Cc1nc(-c2ccc(S(=O)(=O)N(C)Cc3ccccc3)cc2)co1	·	·	-29.8%	·	·
COc1ccc(S(=O)(=O)Nc2cc(SCC(=O)O)c(O)c3ccccc23)cc1	-2.6	-8.5	31.6µM*	-3.2	-47.2*
COC(=O)c1c(NS(=O)(=O)c2ccccc2)csc1C	-0.4	-14.5	1.0%	-1.9	-33.9*
CCOc1ccccc1-c1noc(CSc2nnc(-c3ccccc3)n2-c2cccc(C)c2)n1	·	·	-22.0%	·	·
Cc1ccc(NC(=O)CCn2cccc2)cc1	-2.0	-14.8	-12.6%	1.3	2.6
O=C(Nc1ccccc1N1CCN(C(=O)c2ccc(Cl)cc2)CC1)c1ccc([N+](=O)[O-])o1	-92.7*	-89.3*	-25.5%	-94.2*	·
